The values below come from PubChem BioAssay (EPA / NIEHS).

Records with an inconclusive call do not appear. Calls of active or inactive are those of the source. How the source made its calls: active means hit-call score of the fitted dose curve at least 0.9, where 1 is the maximum; inconclusive means response in the unintended direction; inactive means score below 0.9.

Experiment [1] addresses Estrogen receptor (Homo sapiens) (UniProt P03372). Kind of experiment: OT_ER_ERaERa_1440: Odyssey Thera (OT) 24-hour HEK293T Protein-Complementation Assay for Estrogen Receptor-alpha/-alpha Homodimer (AID 2283349).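 Further: hits raise fluorescence above DMSO for agonists and antagonists alike.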 A digest of the protocol:
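Stably transfected HEK293T; ERα LBD homodimer PCA. 24 h dosing, fluorescence intensity read, gain-of-signal vs DMSO.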

The target is the same in experiment [2]. Kind of experiment: OT_ER_ERaERa_0480: Odyssey Thera (OT) 8-hour HEK293T Protein-Complementation Assay for Estrogen Receptor-alpha/-alpha Homodimer (AID 2283351).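 Further: rise in fluorescence from reassembled reporter fragments on ERα LBD homodimer in nucleus or whole cell.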 A digest of the protocol: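 Cells were treated for 8 hours, then imaged on a laser scanning plate cytometer. Complementation of reporter fragments fused to the human ERα ligand-binding domain (residues 310-547) in HEK293T gave fluorescence, and gain of signal over vehicle was fitted.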

Experiment [3] has as its target Estrogen receptor (Homo sapiens) + Estrogen receptor beta (Homo sapiens) (UniProt P03372+Q92731). In words: OT_ER_ERaERb_0480: Odyssey Thera (OT) 8-hour HEK293T Protein-Complementation Assay for Estrogen Receptor-alpha/-beta Heterodimer (AID 2283352). A digest of the protocol:
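Fluorescence increase from reconstituted reporter fragments, quantified by laser scanning cytometer, reflects ER-alpha/ER-beta heterodimer formation in human HEK293T cells. Exposure 8 h; positive-direction fitting against DMSO vehicle.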

Experiment [4] addresses Androgen Receptor/SRC-1 Co-activator, AR (gene 367) (UniProt P10275). In words: OT_AR_ARSRC1_0960: Odyssey Thera (OT) 16-hour HEK293T Protein-Complementation Assay for Androgen Receptor/SRC-1 Co-activator (AID 2283353).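 Further: actives raise the signal above DMSO so potency reflects increased AR and SRC-1 complex.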 A digest of the protocol: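 Stable HEK293T line carries AR and SRC-1 each linked to a Venus fragment; chemicals are applied for 16 h, cells imaged at two wavelengths, and the 488 nm nucleus/cytoplasm ratio is taken as the signal, rising relative to DMSO.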

Chain of Estrogen receptor (Homo sapiens) (P03372 whole entry, looked up, the tested form may be a part): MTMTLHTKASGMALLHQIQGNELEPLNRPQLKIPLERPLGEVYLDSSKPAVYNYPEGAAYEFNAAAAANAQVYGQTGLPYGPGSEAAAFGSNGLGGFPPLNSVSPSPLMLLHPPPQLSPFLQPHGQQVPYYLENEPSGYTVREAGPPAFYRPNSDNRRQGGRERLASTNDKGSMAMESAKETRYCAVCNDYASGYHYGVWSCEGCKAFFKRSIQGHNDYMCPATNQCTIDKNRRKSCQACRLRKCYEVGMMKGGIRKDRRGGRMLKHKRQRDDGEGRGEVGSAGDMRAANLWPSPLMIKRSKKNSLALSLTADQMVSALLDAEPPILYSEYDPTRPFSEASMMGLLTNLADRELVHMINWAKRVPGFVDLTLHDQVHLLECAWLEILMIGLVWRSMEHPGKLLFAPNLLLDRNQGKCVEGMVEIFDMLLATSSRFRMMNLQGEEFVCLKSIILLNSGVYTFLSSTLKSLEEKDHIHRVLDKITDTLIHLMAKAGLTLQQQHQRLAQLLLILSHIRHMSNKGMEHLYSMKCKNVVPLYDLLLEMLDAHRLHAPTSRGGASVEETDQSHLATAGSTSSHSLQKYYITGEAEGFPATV
Chain of Estrogen receptor (Homo sapiens) + Estrogen receptor beta (Homo sapiens) (P03372 whole entry, looked up, the tested form may be a part): as above
Chain of Estrogen receptor (Homo sapiens) + Estrogen receptor beta (Homo sapiens) (Q92731 whole entry, looked up, the tested form may be a part): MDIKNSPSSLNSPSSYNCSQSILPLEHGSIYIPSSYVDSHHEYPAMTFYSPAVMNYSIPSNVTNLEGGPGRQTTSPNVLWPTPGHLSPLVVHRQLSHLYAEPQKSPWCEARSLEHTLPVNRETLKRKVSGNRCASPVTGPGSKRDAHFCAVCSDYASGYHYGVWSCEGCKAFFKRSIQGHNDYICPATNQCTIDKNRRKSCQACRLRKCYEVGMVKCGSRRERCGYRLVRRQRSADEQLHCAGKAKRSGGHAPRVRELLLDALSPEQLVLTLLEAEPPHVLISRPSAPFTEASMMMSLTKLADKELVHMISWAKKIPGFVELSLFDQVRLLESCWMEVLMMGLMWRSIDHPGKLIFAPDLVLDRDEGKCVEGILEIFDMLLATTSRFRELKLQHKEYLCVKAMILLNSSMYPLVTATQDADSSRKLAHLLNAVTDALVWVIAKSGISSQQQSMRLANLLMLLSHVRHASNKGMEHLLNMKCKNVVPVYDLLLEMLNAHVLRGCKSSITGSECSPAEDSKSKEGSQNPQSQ
Chain of Androgen Receptor/SRC-1 Co-activator, AR (gene 367) (P10275 whole entry, looked up, the tested form may be a part): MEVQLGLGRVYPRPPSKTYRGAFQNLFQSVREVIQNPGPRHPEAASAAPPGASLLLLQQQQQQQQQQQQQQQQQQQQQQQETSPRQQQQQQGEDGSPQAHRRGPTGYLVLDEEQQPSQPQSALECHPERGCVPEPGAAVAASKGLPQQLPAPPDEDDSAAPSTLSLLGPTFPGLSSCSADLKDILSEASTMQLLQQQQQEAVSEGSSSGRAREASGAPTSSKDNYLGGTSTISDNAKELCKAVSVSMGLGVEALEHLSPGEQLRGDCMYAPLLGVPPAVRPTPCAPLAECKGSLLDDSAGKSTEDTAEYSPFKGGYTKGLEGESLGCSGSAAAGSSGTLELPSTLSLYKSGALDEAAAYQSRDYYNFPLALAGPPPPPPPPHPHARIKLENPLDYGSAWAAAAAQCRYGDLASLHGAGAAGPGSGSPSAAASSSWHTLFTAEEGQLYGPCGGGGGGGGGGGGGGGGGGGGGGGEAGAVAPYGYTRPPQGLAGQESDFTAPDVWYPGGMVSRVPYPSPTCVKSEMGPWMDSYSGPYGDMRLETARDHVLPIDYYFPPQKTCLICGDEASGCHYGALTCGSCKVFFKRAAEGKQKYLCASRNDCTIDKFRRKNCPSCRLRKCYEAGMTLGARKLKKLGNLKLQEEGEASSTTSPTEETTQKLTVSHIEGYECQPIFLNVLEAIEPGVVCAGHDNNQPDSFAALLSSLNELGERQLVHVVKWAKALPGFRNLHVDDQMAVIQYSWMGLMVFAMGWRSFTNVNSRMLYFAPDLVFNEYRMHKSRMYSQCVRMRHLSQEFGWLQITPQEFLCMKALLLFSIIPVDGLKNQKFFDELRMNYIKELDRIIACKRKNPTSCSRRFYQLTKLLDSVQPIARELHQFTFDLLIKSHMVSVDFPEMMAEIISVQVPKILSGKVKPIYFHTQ

With `CCC(C)(C)C(=O)O[C@H]1C[C@@H](C)C=C2C=C[C@H](C)[C@H](CC[C@@H]3C[C@@H](O)CC(=O)O3)[C@H]21`, the call in experiment [1], in experiment [2] and in experiment [3] was inactive.
`C1N2CN3CN1CN(C2)C3`: the result in experiment [4] was inactive.
As for `COC(=O)CC(=O)OC`, the outcome in experiment [1], in experiment [2] and in experiment [3] was inactive.
For the compound `CC1(C)C(=O)N(Br)C(=O)N1Br`, in experiment [4], the call was inactive.
With `Cc1ccc(N)cc1O`, the compound was called inactive in experiment [1], in experiment [2], in experiment [3] and in experiment [4].
Regarding `O=C(NS(=O)(=O)/C=C/c1ccccc1)c1ccc(F)cc1Cl`, the result in experiment [1], in experiment [2] and in experiment [3] was inactive.
As to `CCNc1ccccc1`, the call in experiment [4] was inactive.
In the case of `CC(C)=CCCC(C)CCO` (stereo unspecified), the compound was called inactive in experiment [1], in experiment [2] and in experiment [4].
`CCCCCCCCO`: the result in experiment [1], in experiment [2] and in experiment [3] was inactive.
Take `COC(=O)c1ccccc1O`: the result in experiment [1] and in experiment [3] was inactive.
Take `CCCCC(CC)COC(=O)c1ccc(C(=O)OCC(CC)CCCC)cc1` (stereo unspecified): the compound was called inactive in experiment [4].
Take `O=C(CCCCCCCCc1cccnc1)N1CCC(C=C(c2ccccc2)c2ccccc2)CC1`: the concentration at half-maximal activity (AC50) in experiment [4] is 27.5 µM (active).
As for `CC[C@H]1CC[C@H](NCc2cc3c(cc2OC)[C@H]2C[C@H]2C(=O)N3C)[C@H](c2ccccc2)N1`, the outcome in experiment [1] and in experiment [2] was inactive.
In the case of `C=CC(=C)CCC=C(C)C`, the result in experiment [1], in experiment [2] and in experiment [3] was inactive.
For `CCCC(=O)OCC`, the compound was classed as inactive in experiment [1] and in experiment [3].
`Cn1cnc([N+](=O)[O-])c1Sc1ncnc2nc[nH]c12`: the compound was called inactive in experiment [1], in experiment [2] and in experiment [3].

A word on the AC50: it is the concentration at which the activity in the assay is half-maximal.
